Screens as filed in PubChem.
Most compounds without a hit are left out; they make up all but 0.92% or so of the library.
RPL19A TOR yeast: RPL19A-GFP expression modulators in yeast, primary screen, cell-based, S. cerevisiae, multiplex flow cytometry, MLPCN | hit rate 0.3% among 330,000 | AID 2025, 2009 | percent response vs DMSO, % at 10 µM | S. cerevisiae RPL19A-GFP strain, 3 h; stronger effect = lower value;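 active = percent response vs DMSO below 50%; inconclusive = fewer than 70 events counted for the yeast strain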;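 note: median channel GFP fluorescence of the barcoded RPL19A-GFP strain; ratio of sample median GFP to plate DMSO average so 100% = DMSO; lower means less RPL19A-GFP as with rapamycin TOR inhibition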
MEP2-GFP yeast: modulators of MEP2-GFP levels in yeast, primary screen, S. cerevisiae, multiplex flow cytometry, MLPCN library. AID 2016, 2009. S. cerevisiae MEP2-GFP strain, 3 h; 100% = DMSO control level. GFP response vs DMSO, % at 10 µM. hit rate 0.51% among 330,000;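 active = GFP response versus DMSO above a set limit, roughly screen mean plus 3 SD, cut at about 180% in these data; inconclusive = fewer than 70 cells counted for a yeast strain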;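 note: median GFP fluorescence of the barcode-gated MEP2-GFP cells per well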
CIT2 TOR yeast: modulators of CIT2-GFP expression in yeast, primary screen, S. cerevisiae, GFP fusion, multiplex flow cytometry, MLPCN library; S. cerevisiae CIT2-GFP strain, 3 h; 100 means same as DMSO wells; hit rate 0.065% among 320,000; GFP response vs DMSO, % at 10 µM;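 active = GFP response relative to DMSO above a set limit, near the screen mean plus 3 SD, cut at about 150% in these data; inconclusive = Fewer than 70 cells measured for a yeast strain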;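 note: ratio of well median GFP fluorescence to mean of DMSO wells on the plate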
LAP4 TOR yeast: modulators of LAP4-GFP expression in yeast, primary screen, S. cerevisiae, multiplex flow cytometry, MLPCN library | 3 h; median GFP as percent of DMSO wells | GFP response vs DMSO, % at 10 µM | hit rate 0.34% among 320,000;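 active = GFP response vs DMSO above a set limit, about the screen mean plus 3 SD, cut at about 150% in these data; inconclusive = under 70 cell events counted for the yeast strain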
AGP1-GFP MLPCN: modulators of AGP1-GFP expression in yeast TOR pathway, primary screen, cell-based, multiplex flow cytometry, S. cerevisiae, MLPCN library; hit rate 0.02% among 320,000; 3 h; GFP as percent of DMSO wells; GFP response vs DMSO, % at 10 µM;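 active = GFP response relative to DMSO above a set limit, near screen average plus 3 SD, cut at about 150% in these data; inconclusive = fewer than 70 cells counted for the yeast strain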;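 note: median GFP channel fluorescence of the gated AGP1 strain per well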
Active calls of the source: *; [ ] = dose if it differs, or a comment.

What do the screens show for `CCCCCCCCOc1ccc(C2OC34CCCCC3C(C#N)(C#N)C2(C#N)C(=N)O4)cc1` (configuration not stated)?
RPL19A TOR yeast: 49.4*[may fluoresce violet]; MEP2-GFP yeast: 376.4*[may fluoresce violet]; CIT2 TOR yeast: inconclusive; LAP4 TOR yeast: 84.2; AGP1-GFP MLPCN: 28.8

Results for Cc1cc(C)c[n+](-c2nc([O-])sc2C=O)c1 ?
RPL19A TOR yeast: 100.2; MEP2-GFP yeast: 96.1; CIT2 TOR yeast: 95.7; LAP4 TOR yeast: 102.6; AGP1-GFP MLPCN: 98.7

What do the screens show for `Cn1c(=O)c(C(=O)Nc2ncccc2O)c(O)c2ccccc21`?
RPL19A TOR yeast: 30.4*; MEP2-GFP yeast: 104.8; CIT2 TOR yeast: 49.1; LAP4 TOR yeast: 88.0; AGP1-GFP MLPCN: 28.7

How did CCc1ccc(NC(=O)c2noc3c2CCc2ccccc2-3)cc1 do in these assays?
RPL19A TOR yeast: 12.7*[may fluoresce violet]; MEP2-GFP yeast: 237.1*[may fluoresce violet]; CIT2 TOR yeast: inconclusive; LAP4 TOR yeast: 106.1; AGP1-GFP MLPCN: inconclusive

How did CCc1ccc(NC(=O)c2[nH]c(C)c(C(C)=O)c2C)cc1 do in these assays?
RPL19A TOR yeast: 101.5; MEP2-GFP yeast: 100.3; CIT2 TOR yeast: 97.6; LAP4 TOR yeast: 103.5; AGP1-GFP MLPCN: 96.7

Results for O=C(c1cccc(F)c1)N1CCC(N2CCOCC2)CC1 ?
MEP2-GFP yeast: 261.8*[may fluoresce violet]; CIT2 TOR yeast: inconclusive; LAP4 TOR yeast: 84.3; AGP1-GFP MLPCN: 32.7

What do the screens show for `C=CCOc1ccccc1CN1CCC(Oc2ccc(C(=O)N3CCCCC3)cc2)CC1`?
RPL19A TOR yeast: 99.5; MEP2-GFP yeast: 99.7; CIT2 TOR yeast: 101.0; LAP4 TOR yeast: 76.1; AGP1-GFP MLPCN: 84.6

What do the screens show for `O=C(Nc1ccc(Cl)cc1)c1nc[nH]c1C(=O)NCCCCNC(=O)c1[nH]cnc1C(=O)Nc1ccc(Cl)cc1`?
RPL19A TOR yeast: 103.0; MEP2-GFP yeast: 94.2; CIT2 TOR yeast: 77.9; LAP4 TOR yeast: 82.7; AGP1-GFP MLPCN: 81.2

What do the screens show for `CCCCS(=O)(=O)/C=C\C1C2C=CC(C2)C1S(=O)(=O)CCCC` (configuration not stated)?
RPL19A TOR yeast: 105.7; MEP2-GFP yeast: 108.0; CIT2 TOR yeast: 113.7; LAP4 TOR yeast: 114.6

What do the screens show for `N#Cc1ccc(C(=O)OCC(=O)N2CCCC2)cc1`?
RPL19A TOR yeast: 101.8; MEP2-GFP yeast: 100.0; CIT2 TOR yeast: 95.2; LAP4 TOR yeast: 102.9; AGP1-GFP MLPCN: 103.1

What do the screens show for `CCN(c1cc(C)cc(C)c1)S(=O)(=O)c1nnc(NC(=O)C(C)(C)C)s1`?
RPL19A TOR yeast: 97.2; MEP2-GFP yeast: 646.9*[may fluoresce violet]; CIT2 TOR yeast: inconclusive; LAP4 TOR yeast: 73.9; AGP1-GFP MLPCN: 15.2

Results for O=C(O)CSc1nnc(-c2ccncc2)n1CCc1ccccc1 ?
RPL19A TOR yeast: 102.8; MEP2-GFP yeast: 191.7*; CIT2 TOR yeast: 136.3; LAP4 TOR yeast: 150.4*; AGP1-GFP MLPCN: 107.8

Results for CCN(CC)CCCN(C(=O)c1ccc(Br)cc1)c1nc(-c2ccc(OC)cc2)cs1 ?
RPL19A TOR yeast: 80.3; MEP2-GFP yeast: active; CIT2 TOR yeast: 159.9*; LAP4 TOR yeast: 276.2*; AGP1-GFP MLPCN: 160.8*

Results for Cc1cccc(C2=NN(c3ccc(Br)cc3)[C@@H](C(=O)N3CCOC3=O)[C@@H]2c2ccc(F)cc2)c1 ?
RPL19A TOR yeast: 68.6; MEP2-GFP yeast: 296.3*[may fluoresce violet]; CIT2 TOR yeast: inconclusive; LAP4 TOR yeast: 118.8; AGP1-GFP MLPCN: 15.1

What do the screens show for `CCCNC(=O)NC(=O)CSc1ccc2c(c1)OCCO2`?
RPL19A TOR yeast: 93.3; MEP2-GFP yeast: 106.6; CIT2 TOR yeast: 100.5; LAP4 TOR yeast: 100.3; AGP1-GFP MLPCN: 104.3

Results for CCN(CC)C(=O)Cn1cc(C(=O)C(=O)NCCc2ccc(S(N)(=O)=O)cc2)c2ccccc21 ?
RPL19A TOR yeast: 106.0; MEP2-GFP yeast: 106.0; CIT2 TOR yeast: 103.1; LAP4 TOR yeast: 109.3; AGP1-GFP MLPCN: 108.9

How did Clc1ccccc1N=C1NN=C(c2cccs2)CS1 do in these assays?
RPL19A TOR yeast: 92.3; MEP2-GFP yeast: 95.8; CIT2 TOR yeast: 90.1; LAP4 TOR yeast: 154.8*; AGP1-GFP MLPCN: 92.9

Results for COC(=O)c1ccc(NC(=O)C23CCC(C)(C(=O)O2)C3(C)C)cc1 (configuration not stated) ?
RPL19A TOR yeast: 96.6; MEP2-GFP yeast: 95.2; CIT2 TOR yeast: 96.0; LAP4 TOR yeast: 150.3*; AGP1-GFP MLPCN: 107.9

Results for Cc1ccc(O)c(C(=O)c2coc(=N)c(C(=O)NC(C)C)c2)c1 ?
RPL19A TOR yeast: 21.6*[may fluoresce violet]; MEP2-GFP yeast: 273.6*[may fluoresce violet]; CIT2 TOR yeast: inconclusive; LAP4 TOR yeast: 118.5; AGP1-GFP MLPCN: inconclusive

What do the screens show for `Cc1cc(C)c2c(-n3cccc3)c(C(=O)NNS(=O)(=O)c3ccc(Cl)cc3)sc2n1`?
RPL19A TOR yeast: 98.1; MEP2-GFP yeast: 97.5; CIT2 TOR yeast: 83.7; LAP4 TOR yeast: 102.7; AGP1-GFP MLPCN: 102.7

How did COc1cccc(CN(C)CC(=O)Nc2ccccc2N2CCOCC2)c1OC do in these assays?
RPL19A TOR yeast: 106.5; MEP2-GFP yeast: 109.8; CIT2 TOR yeast: 101.5; LAP4 TOR yeast: 96.7; AGP1-GFP MLPCN: 110.2

How did CCOc1ncccc1C(=O)NCCc1ccc(S(N)(=O)=O)cc1 do in these assays?
RPL19A TOR yeast: 38.0*[may fluoresce violet]; MEP2-GFP yeast: 230.7*[may fluoresce violet]; CIT2 TOR yeast: inconclusive; LAP4 TOR yeast: 59.7; AGP1-GFP MLPCN: inconclusive

Results for O=c1cc(-c2ccc(C(F)(F)F)cc2)oc2ccccc12 ?
RPL19A TOR yeast: 43.7*[may fluoresce violet]; MEP2-GFP yeast: 180.7*[may fluoresce violet]; CIT2 TOR yeast: inconclusive; LAP4 TOR yeast: 106.7; AGP1-GFP MLPCN: inconclusive

How did COc1cccc(/C=N/NC(=O)CC2C(=O)NN=C2C)c1OC (configuration not stated) do in these assays?
RPL19A TOR yeast: 96.3; MEP2-GFP yeast: 108.3; CIT2 TOR yeast: 107.7; LAP4 TOR yeast: 96.1; AGP1-GFP MLPCN: 103.2

Results for COc1ccc(C2NC(=O)c3sc4nc(C)c(C(C)=O)c(-c5ccc(Cl)cc5)c4c3N2)cc1 (configuration not stated) ?
RPL19A TOR yeast: 30.1*[may fluoresce violet]; MEP2-GFP yeast: 416.9*[may fluoresce violet]; CIT2 TOR yeast: inconclusive; LAP4 TOR yeast: 97.2; AGP1-GFP MLPCN: 31.9

What do the screens show for `O=C(O)COc1c(-c2ccc(Cl)cc2)oc2ccccc2c1=O`?
RPL19A TOR yeast: 94.7; MEP2-GFP yeast: 116.1; CIT2 TOR yeast: 73.9; LAP4 TOR yeast: 167.1*; AGP1-GFP MLPCN: 88.0

Results for COc1ccc(-c2ccc(SCC(=O)N3c4ccccc4CC3C)nn2)cc1OC (configuration not stated) ?
RPL19A TOR yeast: 109.2; MEP2-GFP yeast: 183.1*; CIT2 TOR yeast: 145.0; LAP4 TOR yeast: 163.4*; AGP1-GFP MLPCN: 107.8

How did N#C/C(=C\c1c(N2CCN(c3ccccc3)CC2)nc2ccccn2c1=O)C(N)=O do in these assays?
RPL19A TOR yeast: 41.3*; MEP2-GFP yeast: 259.6*; CIT2 TOR yeast: 88.5; LAP4 TOR yeast: 99.4; AGP1-GFP MLPCN: 74.2

Results for O=C(NC1=NCCS1)c1cccc(F)c1 ?
RPL19A TOR yeast: 99.6; MEP2-GFP yeast: 101.2; CIT2 TOR yeast: 99.5; LAP4 TOR yeast: 101.7; AGP1-GFP MLPCN: 96.3
